RXFP1 agonist – RXFP1 (human) receptor agonism | HEK293T-RXFP1 cAMP TR-FRET, 30 min; response scale: percent of porcine relaxin response, buffer zero | Potency, µM (top dose mostly 57.5 µM), inactives show at the top dose activation, most hits filed as activators | hit rate 0.3% among 370,000 | AID 2676; active = well fitted activation curve with a large enough effect; inconclusive = small, poorly fitted or top-dose-only effect; note: potency is the fitted concentration of half-maximal effect; % is set by controls: 0 for no effect and ±100 for the full control effect; nearly all actives have a fitted effect of over 60% in size
Target sequence (Q9HBX9 whole entry, looked up): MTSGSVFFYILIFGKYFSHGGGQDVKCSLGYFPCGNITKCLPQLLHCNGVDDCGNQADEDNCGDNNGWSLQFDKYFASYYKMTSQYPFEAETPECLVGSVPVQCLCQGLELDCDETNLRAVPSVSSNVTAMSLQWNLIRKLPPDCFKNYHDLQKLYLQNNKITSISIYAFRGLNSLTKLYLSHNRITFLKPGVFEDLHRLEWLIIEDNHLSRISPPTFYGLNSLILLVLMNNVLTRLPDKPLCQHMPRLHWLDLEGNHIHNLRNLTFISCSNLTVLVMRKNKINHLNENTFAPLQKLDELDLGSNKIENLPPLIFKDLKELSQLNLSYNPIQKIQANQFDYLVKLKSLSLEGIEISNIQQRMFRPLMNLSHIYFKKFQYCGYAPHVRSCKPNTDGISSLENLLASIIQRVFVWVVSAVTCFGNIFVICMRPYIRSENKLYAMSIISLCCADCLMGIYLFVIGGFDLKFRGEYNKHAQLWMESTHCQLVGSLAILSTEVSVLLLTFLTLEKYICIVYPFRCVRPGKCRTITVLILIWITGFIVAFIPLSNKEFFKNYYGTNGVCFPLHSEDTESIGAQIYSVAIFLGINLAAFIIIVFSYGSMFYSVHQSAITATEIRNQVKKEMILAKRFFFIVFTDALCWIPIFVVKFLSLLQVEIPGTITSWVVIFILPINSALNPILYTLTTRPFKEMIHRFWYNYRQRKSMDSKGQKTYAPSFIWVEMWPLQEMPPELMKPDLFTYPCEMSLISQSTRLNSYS
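Agonist response is measured as cAMP accumulation in an RXFP1-transfected HEK293T line under PDE4 inhibition. Values are scaled between buffer-only and 29 nM porcine relaxin, and EC50s come from standard Hill equation fits.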
pAkt inh – blocks phosphorylation of Akt. hit rate 0.32% among 360,000. AID 651550. Neuro2A IGF-stimulated pAkt S473 HTRF, 20 min; hits give low values. activity change, % for hits at 50 µM; in the data active = activity change below about -80%; inconclusive = mostly about -51% to -80%; note: % is set by controls: 0 for no effect and ±100 for the full control effect
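Neuro2A cells (4,500/well, DMEM with 0.5% FBS) were treated with compound at a single 50 µM final concentration, stimulated with 6 nM IGF for 20 min at 37 °C, and lysed. Phospho-Akt Ser473 was read by HTRF as 665/615 ratio ×10^4.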
RXFP1 antagonist – blocks the human relaxin receptor RXFP1. hit rate 0.59% among 350,000. Q9HBX9. HEK293-RXFP1, relaxin-stimulated cAMP HTRF, 30 min; hits give low values. activity change, negative = inhibition, % at 57.5 µM;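 active = activity change of -60% or lower, but not beyond a set lower limit; inconclusive = change between -60% and -40%, or beyond the set limit; inactive = change above -40%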; note: % is set by controls: 0 for no effect and ±100 for the full control effect
gsp antagonist – gsp mutant antagonism; AID 624288; gsp-mutant cells, cAMP HTRF, 30 min; hit rate 0.4% among 340,000; Potency, µM (top dose mostly 76.9 µM), without a hit: top-dose activity change, negative = inhibition, hits mostly inhibitors; calls by dose curve; cell line not stated here;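 note: intracellular cAMP measured with PDE inhibitor Ro 20-1724 present during compound exposure; potency is the fitted concentration of half-maximal effect; % is set by controls: 0 for no effect and ±100 for the full control effect; nearly all actives have a fitted effect of over 65% in size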
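Cells in G418 medium, seeded 16-24 h, 37C; buffer exchange to DPBS + 1 mM CaCl2, 0.5 mM MgCl2, 0.05% BSA; cpds in DMSO + […] (300 uM stock), 30 min 37C; HTRF cAMP detection.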
gsp ag – activates gsp, the McCune-Albright syndrome mutation; gsp mutant cells, cAMP HTRF, 30 min; Potency, µM (titrated, usually from 76.9 µM), inactives show top-dose activation (cAMP increase), actives largely listed as activators; hit rate 0.13% among 340,000; AID 624287; active = well fitted activation curve with a large enough effect; inconclusive = small, poorly fitted or top-dose-only effect, or another doubt; inactive = no such curve, though single readings can be large or run the other way; cell line not stated here;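 note: phosphodiesterase inhibitor Ro 20-1724 added with compounds to block cAMP breakdown; potency is the fitted concentration of half-maximal effect; nearly all actives have a fitted effect of over 60% in size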
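Cells stably selected in G418 were plated at 2000/well, grown 16-24 hr, then given compounds in DMSO with the PDE inhibitor […] (300 uM solution added) for 30 min at 37C; cAMP was read by HTRF.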
Numbers without * were called inactive; i = inactive; ? = inconclusive; nt = not tested or not shown; ! = not active in a repeat; [ ] = another dose, or the depositor's remark. Rows were chosen to be rich in hits. Some 1.2% of all compounds tested hit in one or more screens of this group.

SMILES	RXFP1 agonist	pAkt inh	RXFP1 antagonist	gsp antagonist	gsp ag
Cc1c2cnn(CC(=O)N3CCN(c4ccc(F)cc4)CC3)c(=O)c2c(C)n1Cc1ccccc1F	-5%	nt	-18	nt	nt
CCOC(=O)C1=C(C)OC(N)=C(C#N)C1C1CCCCC1 (centres undefined)	2%	-118%*	-15	-2%	-22%
COc1cccc(OC)c1NC(=O)C1CCCN1C(=O)Nc1cccc(Cl)c1 (centres undefined)	0%	i	-63*	5%	14%
O=C(CSc1cn(CC(=O)N2CCCCC2)c2ccccc12)NCc1ccccc1	-1%	nt	2	nt	nt
NC(=S)n1[nH]c(-c2ccc([N+](=O)[O-])cc2)c(N=Nc2ccccc2[N+](=O)[O-])c1=O	0%	i	-5	-10%	1%
COc1ccccc1N1CCN(c2nc3ccccc3n3cnnc23)CC1	4%	nt	nt	nt	nt
CCC1CN(C(=O)N2CCC(C(=O)NCCCc3ccccc3)CC2)c2cc(C)ccc2O1 (centres undefined)	0%	nt	-69*	nt	nt
O=C(CSc1n[nH]c(=O)n1C1CC1)Nc1cc(Cl)ccc1Oc1ccccc1	0%	i	-6	35µM*	-3%
CCCCC(CC)CNC(=O)CC(C)OC(=O)CCC(=O)O (centres undefined)	nt	nt	6	nt	nt
CC(C)CCn1c(SCc2ccc(F)cc2Cl)nc2ccsc2c1=O	2%	nt	-5	nt	nt
Cc1ccnc(Nc2nc(-c3ccc(F)cc3)cs2)c1	0%	i	-66*	-27%	2%[15.4 µM]
Fc1cccc(CSc2nc(NCCc3ccccc3)c3ccccc3n2)c1	0%	nt	-19	nt	nt
Cc1ccc(C(=O)O)cc1NC(=O)c1cccs1	0%	i	-2	1%	-7%
COc1cc(Br)cc(C2C3=C(CCCC3=O)N(c3ccc(F)cc3)C3=C2C(=O)CCC3)c1O	0%	i	-6	32µM*	?
Cc1cccc(-c2cc3nc(C)c(C)c(NCCCn4ccnc4)n3n2)c1	8%	i	-98*	-18%	-3%[15.4 µM]
Cc1csc2nc(-c3cccc(NC(=O)c4c(F)cccc4F)c3)cn12	2%	nt	nt	nt	nt
CCOC(=O)c1cnc2ccc(C)cc2c1Nc1ccc(N(CC)CC)cc1	6%	nt	-70*	nt	nt
CCCN1CCC(NC(=O)Nc2cc(Cl)ccc2OC)CC1	1%	i	1	8%	0%
S=c1[nH]c2nc(Cl)c(Cl)nc2[nH]1	nt	i	3	nt	13µM*
Cc1ccccc1-c1noc(-c2ccccc2OCC(=O)Nc2cccc([N+](=O)[O-])c2)n1	-6%	nt	nt	nt	nt
O=S(=O)(N/N=C/c1ccc(Cl)cc1)c1ccc(Cc2ncc(C(F)(F)F)cc2Cl)s1	1%	i	-4	-12%	1%
CCOC(=O)c1c(-c2ccccc2)oc2ccc(OCC(O)CNCCN(C)C)cc12 (centres undefined)	0%	i	-100*	13%	8%[15.4 µM]
Cc1ccc(-n2ncc(C(=O)NCCCN3CCc4ccccc4C3)c2C2CCN(C(=O)OC(C)(C)C)CC2)cc1C	-5%	nt	-23	nt	nt
O=C(CNC1C(=O)Nc2ccccc21)Sc1ccccc1 (centres undefined)	-1%	-111%*	-3	4%	-41%
O=C(Nc1ccccc1)c1cc2c(=O)c3ccccc3oc2nc1C(F)(F)F	?	-94%*	1	14%	?
SMILES	RXFP1 agonist	pAkt inh	RXFP1 antagonist	gsp antagonist	gsp ag
COc1ccc2oc(=O)cc(CN3CCN(C(=O)c4ccccc4)CC3)c2c1	3%	nt	-2	nt	nt
CN1CCN(S(=O)(=O)c2ccc(NC(=O)c3cccs3)cc2)CC1	2%	-102%*	0	-2%	-20%
CCCCCC(=O)Nc1ccc(C(=O)CN2C(=O)NC3(CCCCCC3)C2=O)cc1	0%	i	-90*	8%	16%[15.4 µM]
Cn1c(=O)cc(SCC(=O)NCCCN2CCN(c3ccccc3F)CC2)c2ccccc21	10%	i	0	-7%	?
O=C1/C(=C\c2ccco2)SC(=S)N1Cc1ccccc1	0%	i	-37	-10%	6%
CCCCn1cnc2c(c(-c3ccccc3)c(-c3ccccc3)n2Cc2ccco2)c1=N	-1%	i	-10	5%	6%[15.4 µM]
COc1ccc2c(c1)CCc1c(C(=O)N3CCOCC3)noc1-2	-1%	i	-12	-7%	5%
Cc1ccc2c(=O)cc(C(=O)Nc3ccc(S(=O)(=O)Nc4onc(C)c4C)cc3)oc2c1C	13%	nt	8	nt	nt
CCOC(=O)CN1C(c2ccccc2O)Nc2ccc(Br)cc2C1c1ccccc1 (centres undefined)	0%	i	-73*	4%	-18%[15.4 µM]
Cc1nn(-c2cccc(Cl)c2)c2c1C(c1ccncc1)C(C#N)=C(N)O2 (centres undefined)	0%	i	-7	40µM*	-1%
CCC(C(=O)Nc1ccc(C)c(Cl)c1)n1c(=O)c(-c2ccccc2NC(C)=O)nc2ccccc21 (centres undefined)	-2%	nt	-10	nt	nt
CC(C)(C)C1CCc2nc(NC(=O)c3cccc(Cl)c3)sc2C1 (centres undefined)	7%	nt	nt	nt	nt
CCOC(=O)C(=CNc1cc(C)ccc1C)C(=O)OCC	1%	i	-9	35µM*	0%
Cc1ccc(CNC(=O)c2sc3nc4n(c(=O)c3c2C)CCCC4)cc1	1%	nt	-16	nt	nt
O=C(COc1cccnc1[N+](=O)[O-])N1CCN(S(=O)(=O)c2ccccc2)CC1	-4%	i	7	50µM*	10%
c1ccc(-c2csc(-c3ccncc3)n2)cc1	6%	i	-11	-1%	8%[15.4 µM]
COc1ccc(CCNc2nc(-c3ccc(OC)c(OC)c3)cc(C(F)(F)F)n2)cc1OC	4%	nt	nt	nt	nt
CCOc1ccc(NC(=O)Cn2nnc(-c3ccccc3NC(=O)C3CC3)n2)cc1	1%	-126%*	-2	7%	-16%
O=C(O)CNS(=O)(=O)c1ccc2c(c1)C(=O)c1cc(S(=O)(=O)NCC(=O)O)ccc1-2	28%	i	2	3%	13µM*
COCCn1c(=S)[nH]c2ncccc2c1=O	2%	-109%*	6	-6%	3%
O=c1c2[nH]c3ccc(Cl)cc3c2ncn1CCN1CCCCC1	1%	i	-14	3%	-4%
Cc1ccc(CNC(=O)Cn2cc(S(=O)(=O)Cc3ccccc3F)c3ccccc32)cc1	3%	nt	-21	nt	nt
CCOC(=O)c1ccccc1NC(=O)Cn1cnc2c1c(=O)n(C)c(=O)n2C	4%	nt	1	13%	28µM*
O=C(COC(=O)CCc1nc2ccccc2s1)NCc1ccco1	0%	i	-6	7%	18%[15.4 µM]

Compound activity deposited in PubChem BioAssay by National Center for Advancing Translational Sciences (NCATS).
